The source of these data is PubChem BioAssay (NCI).

Among the test systems are SR leukemia; RPMI-8226 leukemia; OVCAR-8 ovarian; OVCAR-5 ovarian; OVCAR-4 ovarian; SK-OV-3 ovarian; IGROV1 ovarian; HS 578T breast; NCI/ADR-RES ovarian; T-47D breast; BT-549 breast; MDA-MB-435 melanoma; SW-620 colon; MCF7 breast; HCT-116 colon; HCC-2998 colon; KM12 colon; OVCAR-3 ovarian.
Assay in all cases: NCI-60 one-dose screen, 48 h (100 = growth as untreated, 0 = no growth, -100 = all killed)
Common to all, as to conditions: 10 µM unless noted

Each structure is given as a SMILES string. This is part of a sample that, as a whole, favours compounds with a hit. Of some 83,000 tested, about 20% had one in any assay.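 Percent growth is the endpoint: 0 to 100 indicates growth inhibition (40 means 60% inhibition), 0 means no net growth, and negative values indicate cell death.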 A number with no mark means an inactive call. The source made the active and inactive calls. The calls were made as follows: active = growth percent below 10; inactive = the rest.

In the case of `O=C(Cc1ccccc1)c1ccc(Cl)cc1`, the growth in the assay with SR leukemia is 96.7%; in the assay with RPMI-8226 leukemia it was 160%; in the assay on OVCAR-8 ovarian, 103%; in the assay on OVCAR-5 ovarian, 83.2%; with OVCAR-4 ovarian, 107%; in the assay with SK-OV-3 ovarian, 107%. Also, the growth is 105% with IGROV1 ovarian; 120% in the assay on HS 578T breast; 96.6% in the assay with NCI/ADR-RES ovarian; 91.1% in the assay on T-47D breast; 106% in the assay on BT-549 breast; 94.3% with MDA-MB-435 melanoma. The growth in the assay on SW-620 colon was 99%; in the assay on MCF7 breast, 95.6%; in the assay with HCT-116 colon, 93.2%; with HCC-2998 colon, 99%; in the assay with KM12 colon, 101%.

As to `CN1CCN(Cc2ccc(NC(=O)c3cncc(C#Cc4cncc5nccnc45)c3)cc2C(F)(F)F)CC1`, the growth in the assay with SR leukemia was 63.7%; in the assay with RPMI-8226 leukemia, 36.9%; in the assay on OVCAR-8 ovarian, 62.1%; in the assay on OVCAR-5 ovarian it was 36.4%; with OVCAR-4 ovarian it was 38.9%; with SK-OV-3 ovarian, 74.7%. The growth was 22.2% in the assay on IGROV1 ovarian; 39.6% in the assay with HS 578T breast; 72.4% in the assay with NCI/ADR-RES ovarian; 46.5% with T-47D breast; 82.8% with BT-549 breast; 21.9% with MDA-MB-435 melanoma. The growth with SW-620 colon is 26.4%; in the assay with MCF7 breast, 33.8%; in the assay on HCT-116 colon it was 20.2%; with HCC-2998 colon, 33.6%; in the assay with KM12 colon it was 13.9%.

Turning to `CC(=O)C1=C(O)C=C2Oc3c(C(=O)/C=C/c4cc(C(F)(F)F)cc(C(F)(F)F)c4)c(O)c(C)c(O)c3[C@]2(C)C1=O`, the growth in the assay on SR leukemia is -29.3% (active); in the assay with RPMI-8226 leukemia it was -18.8% (active); in the assay with OVCAR-8 ovarian it was -29.1% (active); in the assay on OVCAR-5 ovarian, -6.52% (active); in the assay with OVCAR-4 ovarian, 12.5%; in the assay on SK-OV-3 ovarian, -32.9% (active). Besides, the growth was -6.87% (active) in the assay on IGROV1 ovarian; -12.2% (active) with HS 578T breast; -48.2% (active) with NCI/ADR-RES ovarian; -29.6% (active) in the assay with BT-549 breast; -33.9% (active) in the assay on MDA-MB-435 melanoma; -10.2% (active) in the assay on SW-620 colon. For the same compound, the growth in the assay with MCF7 breast was -42% (active); with HCT-116 colon it was -30% (active); in the assay on HCC-2998 colon, -87.4% (active); with KM12 colon it was -46% (active).

Regarding `Cc1cc(-c2nc3ccccc3s2)ccc1NC(=O)COc1ccc(Cl)cc1`, the growth in the assay on SR leukemia was 87.5%; in the assay on RPMI-8226 leukemia, 72.1%; with OVCAR-8 ovarian it was 105%; in the assay on OVCAR-5 ovarian it was 65.5%; with OVCAR-4 ovarian, 56.5%; with SK-OV-3 ovarian it was 104%. In addition, the growth with IGROV1 ovarian was 31.6%; in the assay on HS 578T breast, 117%; with NCI/ADR-RES ovarian it was 93.3%; with T-47D breast, 18.9%; with BT-549 breast, 105%; in the assay with MDA-MB-435 melanoma, 113%. The growth is 106% in the assay on SW-620 colon; 17.5% with MCF7 breast; 76.7% in the assay on HCT-116 colon; 91.8% in the assay on HCC-2998 colon; 118% in the assay on KM12 colon.

On to `CCOc1ccc(Nc2nc(-c3c(C)nc4ncccn34)cs2)cc1`, for which the growth with SR leukemia is 6.09% (active); in the assay on RPMI-8226 leukemia, -9.92% (active); in the assay on OVCAR-8 ovarian it was 16.5%; in the assay with OVCAR-5 ovarian, 20.7%; in the assay with OVCAR-4 ovarian, 39.6%; in the assay on SK-OV-3 ovarian, 3.86% (active). Moreover, the growth was 33.7% with IGROV1 ovarian; 34.1% in the assay with HS 578T breast; 8.95% (active) with NCI/ADR-RES ovarian; 20.6% with BT-549 breast; -41% (active) with MDA-MB-435 melanoma; 24.6% with SW-620 colon. For the same compound, the growth with MCF7 breast is 15%; in the assay with HCT-116 colon, 2.95% (active); with HCC-2998 colon, 23.4%.

As for `CC(C)n1cc2c(N)ncnc2n1`, the growth is 97.5% in the assay on SR leukemia; 107% with RPMI-8226 leukemia; 108% in the assay on OVCAR-8 ovarian; 109% in the assay with OVCAR-5 ovarian; 95.5% in the assay on OVCAR-4 ovarian; 106% in the assay on SK-OV-3 ovarian. Also, the growth in the assay with IGROV1 ovarian is 107%; with HS 578T breast, 105%; in the assay on NCI/ADR-RES ovarian, 107%; in the assay with T-47D breast, 93.9%; in the assay on BT-549 breast, 101%; in the assay on MDA-MB-435 melanoma, 98.6%. The growth was 110% in the assay on SW-620 colon; 102% with MCF7 breast; 102% in the assay on HCT-116 colon; 122% with HCC-2998 colon; 111% with KM12 colon.

`NS(=O)(=O)c1ccc(-n2ncc3c(=O)[nH]c(CN4CCN(c5cc6c(cc5F)c(=O)c(C(=O)O)cn6C5CC5)CC4)nc32)cc1`: the growth with SR leukemia is 97.2%; with RPMI-8226 leukemia it was 105%; in the assay with OVCAR-8 ovarian it was 97.8%; with OVCAR-5 ovarian, 97.6%; in the assay on OVCAR-4 ovarian, 104%; in the assay on SK-OV-3 ovarian, 107%. The growth was 92.8% in the assay on IGROV1 ovarian; 97.8% in the assay on HS 578T breast; 94.4% with NCI/ADR-RES ovarian; 106% with T-47D breast; 68.9% in the assay with BT-549 breast; 99.9% in the assay with MDA-MB-435 melanoma. In addition, the growth with SW-620 colon was 98.8%; with MCF7 breast it was 94.9%; in the assay on HCT-116 colon it was 100%; in the assay on HCC-2998 colon, 93.9%; in the assay on KM12 colon, 102%.

Regarding `Cc1ccc(Nc2nc(N)nc(Nc3ccc4ccccc4c3)n2)cc1`, the growth in the assay with SR leukemia is 26.8%; in the assay on RPMI-8226 leukemia, 48.2%; in the assay on OVCAR-8 ovarian, 47.7%; with OVCAR-5 ovarian it was 79.9%; in the assay on OVCAR-4 ovarian, 74.7%; in the assay on SK-OV-3 ovarian, 58.4%. Besides, the growth in the assay on IGROV1 ovarian was 51.4%; with HS 578T breast, 47%; in the assay on NCI/ADR-RES ovarian, 30.6%; with T-47D breast it was 36.2%; with BT-549 breast it was 48.1%; with MDA-MB-435 melanoma it was 16.6%. Also, the growth with SW-620 colon was 23.5%; in the assay on MCF7 breast it was 29.6%; with HCT-116 colon it was 21.8%; in the assay with HCC-2998 colon, 77.5%; in the assay with KM12 colon, 25.1%.

Regarding `CC(=O)CC(C)(C)c1ccc(Cl)cc1`, the growth in the assay with SR leukemia was 101%; in the assay with RPMI-8226 leukemia, 98.3%; with OVCAR-8 ovarian it was 101%; with OVCAR-5 ovarian, 95.7%; in the assay on OVCAR-4 ovarian it was 93.6%; in the assay with SK-OV-3 ovarian, 107%. The growth in the assay with OVCAR-3 ovarian was 97.4%; in the assay with HS 578T breast, 99.5%; in the assay with NCI/ADR-RES ovarian it was 96.2%; in the assay on T-47D breast it was 94.2%; in the assay on BT-549 breast, 101%; with MDA-MB-435 melanoma it was 104%. For the same compound, the growth is 100% with SW-620 colon, 105% in the assay on MCF7 breast, 97.5% in the assay on HCT-116 colon and 98.7% with HCC-2998 colon.
